{"source": "the supplement of paper PMC8728848", "binders": {"B1": {"name": "Gal 7 (Homo sapiens) (protein)", "chain": "MSNVPHKSSLPEGIRPGTVLRIRGLVPPNASRFHVNLLCGEEGGSDAALHFNPRLDTSEVVFNSKEGGSWGREERGPGVPFGRGQPFEVLIIASDDGFKAVVGDAQYHHFRHRLPLARVRLVEVGGDVQLDSVRIF"}}, "assay_in_all_cases": "glycan array binding signal (z-score within array); higher = stronger binding", "conditions_in_all_cases": "glycan notation: IUPAC condensed, linker removed", "key": {"[1]": {"target": "Fuc(a1-2)Gal(b1-3)GlcNAc(b1-3)GalNAc", "in_short": "(§1)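 The binding signal is a Z-score computed within each array and averaged over linkers. Arrays of the same protein sequence at different concentrations or buffers were also averaged together. Data originate from 3228 arrays in the Consortium for Functional Glycomics database, kept only where the protein sequence was available.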"}, "Fuc(a1-2)Gal(b1-4)Glc6S": {"target": "Fuc(a1-2)Gal(b1-4)Glc6S", "in_short": "as §1"}, "[2]": {"target": "Fuc(a1-2)Gal(b1-4)GlcNAc(b1-3)Gal(b1-4)GlcNAc", "in_short": "as §1"}, "[3]": {"target": "Fuc(a1-2)Gal(b1-4)GlcNAc(b1-3)Gal(b1-4)GlcNAc(b1-2)Man(a1-3)[Fuc(a1-2)Gal(b1-4)GlcNAc(b1-3)Gal(b1-4)GlcNAc(b1-2)Man(a1-6)]Man(b1-4)GlcNAc(b1-4)GlcNAc", "in_short": "as §1"}, "[4]": {"target": "Fuc(a1-2)Gal(b1-4)GlcNAc(b1-3)Gal(b1-4)GlcNAc(b1-3)Gal(b1-4)GlcNAc", "in_short": "as §1"}, "[5]": {"target": "Fuc(a1-2)Gal(b1-4)GlcNAc(b1-3)GalNAc", "in_short": "as §1"}, "[6]": {"target": "Fuc(a1-2)[Gal(a1-3)]Gal(b1-4)GlcNAc(b1-3)[Fuc(a1-2)[Gal(a1-3)]Gal(b1-4)GlcNAc(b1-6)]GalNAc", "in_short": "as §1"}, "[7]": {"target": "Fuc(a1-2)[Gal(a1-4)]Gal(b1-4)GalNAc", "in_short": "as §1"}, "[8]": {"target": "Fuc(a1-2)[GalNAc(a1-4)]Gal(b1-4)GlcNAc", "in_short": "as §1"}, "[9]": {"target": "Fuc(a1-3)[Gal(b1-4)]GlcNAc(b1-4)Gal(b1-4)[Fuc(a1-3)]GlcNAc", "in_short": "as §1"}, "Fuc(a1-4)GlcNAc": {"target": "Fuc(a1-4)GlcNAc", "in_short": "as §1"}, "Gal(a1-3)Gal(b1-3)Glc": {"target": "Gal(a1-3)Gal(b1-3)Glc", "in_short": "as §1"}, "[10]": {"target": "Gal(a1-3)Gal(b1-4)GlcNAc(b1-6)GalNAc", "in_short": "as §1"}, "[11]": {"target": "Gal(a1-4)Gal(b1-3)GlcNAc(b1-2)Man(a1-3)[Gal(a1-4)Gal(b1-3)GlcNAc(b1-2)Man(a1-6)]Man(b1-4)GlcNAc(b1-4)GlcNAc", "in_short": "as §1"}, "Gal(a1-4)Gal(b1-4)GlcNAc": {"target": "Gal(a1-4)Gal(b1-4)GlcNAc", "in_short": "as §1"}, "Gal(b1-3)Gal": {"target": "Gal(b1-3)Gal", "in_short": "as §1"}, "Gal(b1-3)Gal(b1-4)GlcNAc": {"target": "Gal(b1-3)Gal(b1-4)GlcNAc", "in_short": "as §1"}, "Gal(b1-3)GalNAc": {"target": "Gal(b1-3)GalNAc", "in_short": "as §1"}, "[12]": {"target": "Gal(b1-3)GalNAc(b1-3)Gal(b1-4)GlcNAc", "in_short": "as §1"}, "[13]": {"target": "Gal(b1-3)GlcNAc(b1-3)GalNAc", "in_short": "as §1"}, "[14]": {"target": "Gal(b1-3)GlcNAc(b1-6)Gal(b1-4)GlcNAc", "in_short": "as §1"}, "[15]": {"target": "Gal(b1-3)[Fuc(a1-4)]GlcNAc(b1-3)Gal(b1-4)[Fuc(a1-3)]GlcNAc", "in_short": "as §1"}, "[16]": {"target": "Gal(b1-4)GalNAc(b1-3)[Fuc(a1-2)]Gal(b1-4)GlcNAc", "in_short": "as §1"}, "Gal(b1-4)Glc6S": {"target": "Gal(b1-4)Glc6S", "in_short": "as §1"}, "[17]": {"target": "Gal(b1-4)GlcNAc(b1-2)[Gal(b1-4)GlcNAc(b1-6)]Man(a1-6)[Gal(b1-4)GlcNAc(b1-2)Man(a1-3)]Man(b1-4)GlcNAc(b1-4)[Fuc(a1-6)]GlcNAc", "in_short": "as §1"}, "[18]": {"target": "Gal(b1-4)GlcNAc(b1-2)[Gal(b1-4)GlcNAc(b1-6)]Man(a1-6)[GlcNAc(b1-4)][Gal(b1-4)GlcNAc(b1-2)Man(a1-3)]Man(b1-4)GlcNAc(b1-4)GlcNAc", "in_short": "as §1"}, "[19]": {"target": "Gal(b1-4)GlcNAc(b1-3)Gal(b1-4)GlcNAc(b1-2)Man(a1-3)[Gal(b1-4)GlcNAc(b1-3)Gal(b1-4)GlcNAc(b1-2)Man(a1-6)]Man(b1-4)GlcNAc(b1-4)GlcNAc", "in_short": "as §1"}, "[20]": {"target": "Gal(b1-4)GlcNAc(b1-3)Gal(b1-4)GlcNAc(b1-3)Gal(b1-4)GlcNAc", "in_short": "as §1"}, "[21]": {"target": "Gal(b1-4)GlcNAc(b1-3)Gal(b1-4)GlcNAc(b1-3)Gal(b1-4)GlcNAc(b1-2)Man(a1-3)[Gal(b1-4)GlcNAc(b1-3)Gal(b1-4)GlcNAc(b1-3)Gal(b1-4)GlcNAc(b1-2)Man(a1-6)]Man(b1-4)GlcNAc(b1-4)[Fuc(a1-6)]GlcNAc", "in_short": "as §1"}, "[22]": {"target": "Gal(b1-4)GlcNAc(b1-3)Gal(b1-4)GlcNAc(b1-3)Gal(b1-4)GlcNAc(b1-2)[Gal(b1-4)GlcNAc(b1-3)Gal(b1-4)GlcNAc(b1-3)Gal(b1-4)GlcNAc(b1-6)]Man(a1-6)[Gal(b1-4)GlcNAc(b1-3)Gal(b1-4)GlcNAc(b1-3)Gal(b1-4)GlcNAc(b1-2)Man(a1-3)]Man(b1-4)GlcNAc(b1-4)[Fuc(a1-6)]GlcNAc", "in_short": "as §1"}}, "note": "Shown is part of a subset that was picked to be rich in the strongest signals.", "data": [{"binder": "B1", "values": [{"measurement": "glycan array binding signal (z-score)", "setting": "[1]", "result": -0.125}, {"measurement": "glycan array binding signal (z-score)", "setting": "Fuc(a1-2)Gal(b1-4)Glc6S", "result": 0.834}, {"measurement": "glycan array binding signal (z-score)", "setting": "[2]", "result": 5.81}, {"measurement": "glycan array binding signal (z-score)", "setting": "[3]", "result": 5.09}, {"measurement": "glycan array binding signal (z-score)", "setting": "[4]", "result": 7.12}, {"measurement": "glycan array binding signal (z-score)", "setting": "[5]", "result": 0.082}, {"measurement": "glycan array binding signal (z-score)", "setting": "[6]", "result": -0.267}, {"measurement": "glycan array binding signal (z-score)", "setting": "[7]", "result": -0.319}, {"measurement": "glycan array binding signal (z-score)", "setting": "[8]", "result": -0.23}, {"measurement": "glycan array binding signal (z-score)", "setting": "[9]", "result": -0.214}, {"measurement": "glycan array binding signal (z-score)", "setting": "Fuc(a1-4)GlcNAc", "result": -0.324}, {"measurement": "glycan array binding signal (z-score)", "setting": "Gal(a1-3)Gal(b1-3)Glc", "result": 1.04}, {"measurement": "glycan array binding signal (z-score)", "setting": "[10]", "result": -0.147}, {"measurement": "glycan array binding signal (z-score)", "setting": "[11]", "result": -0.011}, {"measurement": "glycan array binding signal (z-score)", "setting": "Gal(a1-4)Gal(b1-4)GlcNAc", "result": -0.251}, {"measurement": "glycan array binding signal (z-score)", "setting": "Gal(b1-3)Gal", "result": -0.328}, {"measurement": "glycan array binding signal (z-score)", "setting": "Gal(b1-3)Gal(b1-4)GlcNAc", "result": -0.341}, {"measurement": "glycan array binding signal (z-score)", "setting": "Gal(b1-3)GalNAc", "result": -0.006}, {"measurement": "glycan array binding signal (z-score)", "setting": "[12]", "result": 0.962}, {"measurement": "glycan array binding signal (z-score)", "setting": "[13]", "result": 0.04}, {"measurement": "glycan array binding signal (z-score)", "setting": "[14]", "result": -0.33}, {"measurement": "glycan array binding signal (z-score)", "setting": "[15]", "result": -0.289}, {"measurement": "glycan array binding signal (z-score)", "setting": "[16]", "result": -0.367}, {"measurement": "glycan array binding signal (z-score)", "setting": "Gal(b1-4)Glc6S", "result": 0.576}, {"measurement": "glycan array binding signal (z-score)", "setting": "[17]", "result": 0.141}, {"measurement": "glycan array binding signal (z-score)", "setting": "[18]", "result": -0.186}, {"measurement": "glycan array binding signal (z-score)", "setting": "[19]", "result": 2.23}, {"measurement": "glycan array binding signal (z-score)", "setting": "[20]", "result": 0.945}, {"measurement": "glycan array binding signal (z-score)", "setting": "[21]", "result": 4.99}, {"measurement": "glycan array binding signal (z-score)", "setting": "[22]", "result": 4.93}]}]}
